In the supplement of paper PMC10681739:
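Also: Full-length recombinant human ETS1 or RUNX1 bound to double-stranded 36-bp genomic probes on microarrays, detected by protein-specific primary antibody and Alexa488 secondary, spot fluorescence as median of four replicate spots.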

What follows are sequences tested against RUNX1 (UniProt Q01196) (assay: RUNX1 binding intensity (PBM fluorescence) in presence of ETS1, normalised to RUNX1-only experiment (arbitrary fluorescence units); higher = stronger binding). Settings: RUNX1 concentration 2 nM; ETS1 concentration 25 nM.
RUNX1, sequence (Q01196 whole entry): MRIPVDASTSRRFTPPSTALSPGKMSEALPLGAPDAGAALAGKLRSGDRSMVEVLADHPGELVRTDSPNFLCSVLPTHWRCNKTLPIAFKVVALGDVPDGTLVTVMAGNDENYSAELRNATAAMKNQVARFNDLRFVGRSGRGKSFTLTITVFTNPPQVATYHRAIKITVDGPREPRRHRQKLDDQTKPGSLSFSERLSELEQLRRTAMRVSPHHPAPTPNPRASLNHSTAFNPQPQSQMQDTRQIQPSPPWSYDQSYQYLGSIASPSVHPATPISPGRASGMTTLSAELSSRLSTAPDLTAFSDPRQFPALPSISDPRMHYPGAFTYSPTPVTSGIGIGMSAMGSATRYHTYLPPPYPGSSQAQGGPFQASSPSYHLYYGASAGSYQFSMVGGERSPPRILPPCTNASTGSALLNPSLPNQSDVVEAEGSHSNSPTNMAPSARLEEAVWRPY
Experimental: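 Cooperative gcPBM on 36-bp genomic probes with neighbouring ETS1 and RUNX1 sites. Recombinant human RUNX1 (2 nM) was incubated alone or with ETS1 (25 nM) and detected with anti-RUNX1 antibody plus Alexa488 secondary. Values are medians over 4 replicate spots; the RUNX1+ETS1 data were normalised to the RUNX1-only data. The probes sit in constant array flanks that are not printed.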
CGAGTAGAGATAGCAGGAAGTGGTTTATTCTGAGGT gave an RUNX1 binding intensity of 1800.
GCCGGGCACCCCGGAAGACCGCTGGGAACCGGCTTT gave an RUNX1 binding intensity of 1080.
With CAACCCGGAAGCACTAACGGAGAAACCGCAACTCGG the RUNX1 binding intensity was 12700.
GGGGCTGGGAAAGGATGTGGTAAGGGCCAGTCAGTC showed an RUNX1 binding intensity of 1920.
CAACACAGGATGTGCAGTATTATACCGCAAAGCACT gave an RUNX1 binding intensity of 2070.
Work on CTCAGCTCCGCGGAAGTTGCGGTAAGTGGAGCTTTG yielded an RUNX1 binding intensity of 5790.
With TTCACAACACAGGATGTGCGGTATTATACGGCAAAG the RUNX1 binding intensity was 2390.
AAACTCCCCCACTTCCGCCCACAGCCCTCTGGGCTT was tested, and the RUNX1 binding intensity was 3490.
Work on AACTCCTGGCCGGAACGGCACAGACCGCACTCCCGC yielded an RUNX1 binding intensity of 917.
ATACCGGCGCATCCGGATTTTGAAGCCGCAGTGGAC was tested, and the RUNX1 binding intensity was 1200.
AGCTCTGCCAGGAAGTGAGAACCACAGGCCTCCCCT gave an RUNX1 binding intensity of 1350.
For TGGGGACCACTGTCAGGATGTGGTCACTGGAGTCAC, the RUNX1 binding intensity was 1540.
GTCACCATTTCCGGGCCTCCGCGGTGTCCCCACCCC gave an RUNX1 binding intensity of 2900.
Sequence GAAAAAAATGAGCTTCCTTTAACCACAACTGTATTA has an RUNX1 binding intensity of 2340.
TGCCTCCTCGTCACAGGATGTGGTCGCTGCACCCTG was tested, and the RUNX1 binding intensity was 1700.
GAGTTCCGCCTCGCCGTTTGTCCCTTGCGGTACCCG was tested, and the RUNX1 binding intensity was 2030.
Sequence GAAGCTCCCCAAACAGGATGTGGTTAGGGAGAGGGG has an RUNX1 binding intensity of 4090.
Sequence TTGGTGACCTCTTCCTGTCCGCTGTGGTGTTGTTAC has an RUNX1 binding intensity of 2350.
Sequence GCGCGGCGCGACCGGACGCTGCGGGCGGGGAAGAGG has an RUNX1 binding intensity of 929.
AGGGAACAGGAAATGCAAAAAACCACAAGGGACAAG was tested, and the RUNX1 binding intensity was 15800.
In the case of CAGAAACATCCCTCCTGCCGCCGCTTTGTGGTACCA, the RUNX1 binding intensity was 925.
With TCCAGCGGAAGGGGGCATCTTTGCGGCAGAGGCAGC the RUNX1 binding intensity was 979.
TGGCTGTCACTTCCTGTCCCACTGTGGTTCCTGGGA was tested, and the RUNX1 binding intensity was 1820.
In the case of ACTACAGGAGGAAACTACAGCCTAAACCACATGCAA, the RUNX1 binding intensity was 892.
In the case of GGGTCCTTCCGGGTTTTGTGTCGAATCTGCGGCGGC, the RUNX1 binding intensity was 1720.
CAGACCAGCCCAGGAAACAAGGAACCACAAAGCCAC was tested, and the RUNX1 binding intensity was 992.
Work on CTGACAGTTACTTCCTGTCTTTGTGGGCGATTGTGA yielded an RUNX1 binding intensity of 2390.
With CTGAAACAGGAAACAGACAAAGCCACAAGGTTCGCA the RUNX1 binding intensity was 1780.
TCAGAACCAGGAAACTGAAGGCGGTTACTCCACATA was tested, and the RUNX1 binding intensity was 875.
Sequence GAGGAACCCAAAGTAGGATGTGGTTTTGCAATTGGA has an RUNX1 binding intensity of 1770.
In the case of TAGGCGGAAAGCCCGCTAGCCTAAACCACAGAGGGT, the RUNX1 binding intensity was 872.
For CCTTGCTGCAGGATGCTCTAACCACAAGCCCAGGAG, the RUNX1 binding intensity was 5330.
Sequence ACACCCCAGGAAGTGGCAGAGACCACAACAAGTCAG has an RUNX1 binding intensity of 1910.
GACAAAACACAGAAAGGAAGTGGTCAACTATTGCAC was tested, and the RUNX1 binding intensity was 1600.
ACCCAGGAGGCGGAAGTTGTGGTGAGCCGAGATCGC gave an RUNX1 binding intensity of 3150.
In the case of GTTGAGTAGTGACAGGAAGTGACCGCAAGGGGGCGC, the RUNX1 binding intensity was 3540.
CCGCCACCGGAAGCGCCCTCCTAATCCCCGCAGCGC was tested, and the RUNX1 binding intensity was 1920.
In the case of TTTGATTTCCTGTCTCCATGTTGTGGTCAAGATTGC, the RUNX1 binding intensity was 4420.
TCCTCCCACGGGAAGTGCCGTAGGACCGCAGCCCGA was tested, and the RUNX1 binding intensity was 1020.
AACCCCAAAACGGAAACACCGGAGCCACAAGCTGAG gave an RUNX1 binding intensity of 1300.
